High-throughput results: PubChem, several laboratories
PLK1 inh: PLK1 (human) kinase inhibition | P53350 | recombinant PLK1 kinase, TR-FRET peptide phosphorylation | inhibition, % at 10 µM | 97,000 tested, 0.53% active | AID 619;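 active = inhibition of 50% or more in the single-concentration screen; inactive = inhibition below 50%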
Plk1 PBD FP: inhibitors of human Plk1 polo box domain binding | inhibition, %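 (tested at about 20 µM)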 | 97,000 tested, 0.13% active | AID 693 | Plk1 PBD phosphopeptide binding, fluorescence polarization; in the data active = inhibition above about 34%, passing the limit was not always enough
CYP2C9 activ: increases human cytochrome P450 2C9 activity | activation factor at 5 µM | 96,000 tested, 1.4% active | recombinant CYP2C9, luciferin-H conversion, luminescence; hits give high values; factor 1 = untreated enzyme, 0 = blocked | P11712;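 active = activation factor of 2 or more for CYP2C9 at a 5 µM dose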
CYP2C19 act: increases human CYP2C19 enzyme activity. P33261. AID 1025. 96,000 tested, under 10 active. recombinant CYP2C19, luciferin-H EGE luminescence; hits give high values; 0 = fully inhibited enzyme, 1 = untreated enzyme. activation factor at 5 µM;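 active = activation factor of at least 2 at 5 µM in the primary screen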
Target sequence (P33261 whole entry, looked up): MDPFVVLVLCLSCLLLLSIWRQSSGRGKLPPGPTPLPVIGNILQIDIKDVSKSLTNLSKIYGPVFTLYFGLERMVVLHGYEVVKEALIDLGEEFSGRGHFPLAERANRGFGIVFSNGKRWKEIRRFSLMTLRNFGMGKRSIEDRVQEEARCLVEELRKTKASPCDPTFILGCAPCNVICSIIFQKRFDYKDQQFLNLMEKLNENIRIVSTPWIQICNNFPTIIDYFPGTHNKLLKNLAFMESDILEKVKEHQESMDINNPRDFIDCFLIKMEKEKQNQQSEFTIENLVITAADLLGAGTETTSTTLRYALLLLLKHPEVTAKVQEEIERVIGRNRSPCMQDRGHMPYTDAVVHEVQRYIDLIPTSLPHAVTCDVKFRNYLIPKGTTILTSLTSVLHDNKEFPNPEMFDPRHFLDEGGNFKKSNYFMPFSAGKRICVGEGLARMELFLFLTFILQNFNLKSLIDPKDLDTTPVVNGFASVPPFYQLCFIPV
CYP2C9 inh: human CYP2C9 inhibition. CYP2C9 Supersomes, luciferin-H conversion, luminescence. inhibition, % at 5 µM. 96,000 tested, 20% active. AID 777;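 active = blocking of liver enzyme CYP2C9 beyond about 50% at 5 µM, limit read from the data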
CYP2C19 inhib: blocks human cytochrome P450 2C19; P33261; CYP2C19 Supersomes, luciferin-H EGE luminescence, 30 min; inhibition, % at 5 µM; 96,000 tested, 21% active;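 active = CYP2C19 inhibition above a set limit at 5 µM in the primary screen, cut at about 50% in these data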
Numbers stand for hits; - = inactive; . = no result shown. A selection: hits, their analogues and other compounds. The true share with any hit is near 28%.

SMILES	PLK1 inh	Plk1 PBD FP	CYP2C9 activ	CYP2C19 act	CYP2C9 inh	CYP2C19 inhib
Cc1ccc(OCCSc2nnc(NC(=O)c3ccco3)s2)cc1	-	-	-	-	-	-
Clc1ccccc1-c1nnc2sc(-c3ccco3)nn12	-	-	-	-	-	69
CC(=O)N(C)c1ccc(OCC(O)Cn2c3ccc(Cl)cc3c3cc(Cl)ccc32)cc1 (stereo not drawn)	-	-	-	-	54	-
CSc1ncccc1C(=O)OCC(=O)NC(N)=O	-	-	-	-	-	-
Cc1ccc2[nH]c3c(c2c1)CN(C(=O)CN1c2ccc(F)cc2CCC1C)CC3 (stereo not drawn)	-	-	-	-	-	-
O=C1C2ON(c3ccccc3)C(c3cccnc3)C2C(=O)N1c1ccc(Cl)c(Cl)c1 (stereo not drawn)	-	-	-	-	-	68
Cc1ccsc1C(=O)Nc1nnc(-c2ccco2)o1	-	-	-	-	57	-
Cc1ccc2oc(=O)c3cnn(CC(=O)N4CCCc5ccccc54)c3c2c1	-	-	-	-	55	-
Cn1nnnc1SCC(=O)N1CCc2ccccc2C1	-	-	-	-	-	70.5
COc1cc(S(=O)(=O)N2CCCCCC2)c(OC)cc1Br	-	-	-	-	75	96
CN(Cc1ccccc1)C(=O)c1ccc2c(c1)OCCO2	.	.	-	-	-	84
Cc1n[nH]c(C)c1C(=O)CC1(O)C(=O)N(CCc2ccccc2)c2ccc(Cl)cc21 (stereo not drawn)	-	-	-	-	95.0	99.3
CN1C(=O)C(O)(CC(=O)c2ccncc2)c2ccccc21 (stereo not drawn)	-	-	-	-	-	-
COCCn1c(Cc2ccccc2)nnc1SCC(=O)NC(C)C	-	-	-	-	-	-
CC(C)CNC(=O)C1CC(=O)OC12CCCCC2 (stereo not drawn)	-	-	-	-	-	-
CCCn1c(NC(=O)c2cccc(S(=O)(=O)N3CCCC3)c2)nc2ccccc21	.	.	-	-	-	-
COC(=O)c1cc(C(=O)OC)n(Cc2ccc(Cl)cc2Cl)n1	-	-	-	-	-	-
O=C(CCNS(=O)(=O)c1ccc(Cl)cc1)NCc1ccccn1	-	-	-	-	-	-
O=C(O)c1c2c(nc3ccc(F)cc13)CCC2	-	-	.	.	.	.
CCOC(=O)N1CCC(Nc2c(NCCCN(CC)CC)c(=O)c2=O)CC1	-	-	-	-	-	-
CCCCCCCCC(=O)Nc1cc(C)ccc1OC	-	-	.	.	.	.
COc1ccc(-c2nnc(SCC(=O)N3CCc4ccccc4C3)o2)cc1	-	-	-	-	-	78
Cc1cc(C)c2cc(C#N)c(NCCOC(=O)c3ccccc3C)nc2c1	-	-	-	-	68	62
COc1ccc(Cn2c(C)c(C)c(C#N)c2NC(=O)Nc2cccc(Cl)c2)cc1	-	-	-	-	-	-
CCS(=O)(=O)CCSc1nc2c(cc1C#N)CCCC2	-	-	-	-	-	-
SMILES	PLK1 inh	Plk1 PBD FP	CYP2C9 activ	CYP2C19 act	CYP2C9 inh	CYP2C19 inhib
CCOC(=O)c1cc2c(c(CSc3nc4ccccc4c(=O)n3Cc3ccco3)c1)OCOC2	-	-	-	-	67	-
CC1=NN(/C(=N\c2nnc(C)s2)Nc2ccc(C(C)(C)C)cc2)[C@H](c2ccc(C)cc2)S1	-	-	.	.	.	.
Cc1ccc(-n2ncc3c(N4CCN(c5ccccc5)CC4)ncnc32)c(C)c1	-	-	-	-	-	-
Cc1cc(-c2cccnc2)c(C#N)c(SCc2cccc(F)c2)n1	-	-	-	-	-	69
CC1=C(C(=O)OCC(C)C)C(c2ccccc2Cl)NC(=O)N1C (stereo not drawn)	-	-	-	-	84	98
COc1ccccc1NC(=O)c1nn(-c2cccc(C(F)(F)F)c2)ccc1=O	-	-	2.7	-	-	-
Nc1nc(-c2cccc(NS(=O)(=O)c3ccccc3)c2)cs1	-	-	-	-	95.4	98.7
Nc1cc(N)nc(SCC(=O)N2CCc3ccccc32)n1	-	-	2.5	-	-	-
O=C(COc1ccccc1Cl)NCc1ccco1	-	-	-	-	-	-
Cc1ccc(O)c(NC(=O)c2cccc(S(=O)(=O)N3CCCCC3)c2)c1	-	-	-	-	52.7	58.7
COC(=O)[C@H](CCSC)NC(=O)NC1CCN(Cc2ccccc2)CC1	-	-	-	-	-	-
CCSCCOC(=O)C1=C(C)NC(=O)NC1c1cc(OC)ccc1OC (stereo not drawn)	-	-	-	-	-	-
Cc1ccc2nc(NC(=O)CCNS(=O)(=O)c3ccc(Br)s3)sc2c1	-	-	-	-	-	-
O=C1C2CC=CCC2C(=O)N1c1n[nH]c(-c2ccccc2)n1 (stereo not drawn)	-	-	-	-	92	80
CS(=O)(=O)N1CCC(C(=O)N2CCC(Cc3ccccc3)CC2)CC1	-	-	-	-	-	-
O=C(OCc1ccc(Cl)c(Cl)c1)c1ccccn1	-	-	-	-	53	96
Cc1ccc(S(=O)(=O)c2c(C)cc(C)nc2Cl)cc1	-	-	-	-	-	94.3
O=C(Nc1ccc2c(c1)OCCO2)c1cccc(S(=O)(=O)N2CCCCC2)c1	-	-	-	-	63.0	-
O=C(O)c1cccc(S(=O)(=O)NCc2cccs2)c1	-	-	-	-	-	-
CNc1c([N+](=O)[O-])cnn1-c1ccccc1Cl	-	-	-	-	-	-
COc1ccc(OC)c(S(=O)(=O)Nc2ccccc2C)c1	-	-	-	-	-	86.9
COc1cccc(C2C(C(N)=O)=C(C)Nc3nc(-c4ccccc4Cl)nn32)c1 (stereo not drawn)	.	.	-	-	-	60.4
CCOC(=O)c1cc(-c2ccccc2)n(CCC(=O)NC(C)CC)c1C (stereo not drawn)	-	-	.	.	.	.
O=C(c1cc2c(s1)-c1ccccc1OC2)N1CCN(c2ccccc2)CC1	-	-	-	-	71	72
CC12C(=O)N(Cc3ccccc3)C(=O)C1C1C=CC2C1 (stereo not drawn)	.	.	-	-	-	89
SMILES	PLK1 inh	Plk1 PBD FP	CYP2C9 activ	CYP2C19 act	CYP2C9 inh	CYP2C19 inhib
COc1ccc(CNC(=O)CN(c2cccc(OC)c2)S(C)(=O)=O)cc1	-	-	-	-	-	86.7
Cc1cc(C)cc(N(CC(=O)NCC2CCCO2)C(=O)CCC(=O)Nc2cc(C)on2)c1 (stereo not drawn)	-	-	-	-	-	-
OC1CCN(c2c3c(nc4cc(-c5cccc(F)c5)nn24)CCCC3)CC1	.	.	-	-	-	-
CC(C)CC(=O)N1CCN(S(C)(=O)=O)CC1	-	-	-	-	-	-
Cc1[nH]n(-c2ccccc2)c(=O)c1/C=N/c1ccccn1	-	-	-	-	-	-
CC(=O)N1CCN(Cc2ccc(Br)s2)CC1	.	.	-	-	-	-
COC(=O)c1ccc(NC2=CC(=O)CC(C)(C)C2)cc1	-	-	-	-	51	-
